Test results from PubChem BioAssay AID1159580 (chemical genetic matrix, 2015).
Hit rate of the full screen: of about 5,500 compounds, about 2,000 (36%) were called active. About 18% were inconclusive and are not listed. Cut-off read from the data, not from the text of the source: active = normalized growth mostly below about 0.91 (no sharp cut-off); inconclusive = no clear call, values can overlap the other calls; inactive = mostly above about 0.92. The list shows a part of the results.

Assay: chemical genetic growth profiling, strain panel (AID 1159580);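 note: tested at 20 µM; growth read once vehicle control cultures reached saturation at 30 °C; 1 = growth at the plate median or of vehicle wells; lower values mean less growth of the strain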
Details: S. cerevisiae deletion strains, growth OD

Measured: normalized growth

COc1cc(OC)c2c(c1)OC(c1ccc(OC)c(OC)c1)C(O)C2 (centres undefined)
inactive: locus YBR021W, strain FUR4, hits give low values 1.04 | locus YBR229C, strain ROT2, hits give low values 1.01 | locus YCL029C, strain bik1, hits give low values 1.03 | locus YDL035C, strain GPR1, hits give low values 1.08 | locus YDL074C, strain BRE1, hits give low values 1.11 | locus YDL101C, strain DUN1, hits give low values 1.02 | locus YDL185W, strain tfp1, hits give low values 1.03 | locus YDL192W, strain arf1, hits give low values 1.02 | locus YDR101C, strain arx1, hits give low values 0.991 | locus YDR162C, strain NBP2, hits give low values 1.04 | locus YDR318W, strain mcm21, hits give low values 1.03 | locus YDR388W, hits give low values 1 | locus YDR502C, strain sam2, hits give low values 1.03 | locus YER110C, hits give low values 1.01 | locus YER155C, strain BEM2, hits give low values 0.999 | locus YER167W, strain BCK2, hits give low values 1 | locus YGL078C, strain dbp3, hits give low values 1.03 | locus YGL086W, strain mad1, hits give low values 1.02 | locus YGL248W, strain PDE1, hits give low values 1.06 | locus YGR078C, strain PAC10, hits give low values 1.04 | locus YGR135W, strain pre9, hits give low values 1.05 | locus YGR252W, strain gcn5, hits give low values 1.05 | locus YHR030C, strain SLT2, hits give low values 1.02 | locus YHR079C, strain IRE1 (second series), hits give low values 1.02 | locus YHR094C, strain hxt1, hits give low values 1.01 | locus YHR129C, strain ARP1, hits give low values 1.02 | locus YHR200W, strain rpn10, hits give low values 1.04 | locus YIL066C, strain RNR3, hits give low values 1.02 | locus YIL073C, strain SPO22, hits give low values 1.16 | locus YIL125W, strain kgd1, hits give low values 1.02 | locus YIR030C, strain dcg1, hits give low values 1.02 | locus YJL095W, strain BCK1, hits give low values 1.07 | locus YJL134W, strain LCB3, hits give low values 1.01 | locus YJL168C, strain set2, hits give low values 1.01 | locus YJL187C, strain SWE1 (second series), hits give low values 1.05 | locus YJR043C, strain POL32, hits give low values 1.06 | locus YKL009W, strain mrt4, hits give low values 1.04 | locus YKL068W, hits give low values 0.998 | locus YKL085W, strain MDH1 (second series), hits give low values 1.01 | locus YKL085W, strain MDH1, hits give low values 1.01 | locus YKR001C, strain vps1, hits give low values 1.03 | locus YLR039C, strain RIC1, hits give low values 1.17 | locus YLR058C, strain SHM2, hits give low values 1.03 | locus YLR102C, strain apc9, hits give low values 1.01 | locus YLR268W, strain sec22, hits give low values 1.01 | locus YLR371W, strain rom2, hits give low values 1.05 | locus YLR418C, strain cdc73, hits give low values 1.04 | locus YML016C, strain PPZ1, hits give low values 1.01 | locus YML032C, strain rad52, hits give low values 1.02 | locus YML124C, strain tub3, hits give low values 1 | locus YMR078C, strain ctf18, hits give low values 1.02 | locus YMR223W, strain ubp8, hits give low values 1.02 | locus YMR307W, strain GAS1, hits give low values 1.22 | locus YNL067W, strain RPL9B, hits give low values 1.01 | locus YNL233W, strain BNI4, hits give low values 1.05 | locus YNL250W, strain rad50, hits give low values 1.05 | locus YNL271C, strain bni1, hits give low values 1.01 | locus YNL298W, strain CLA4, hits give low values 1.03 | locus YNL307C, strain MCK1, hits give low values 1.01 | locus YNR052C, strain pop2, hits give low values 1.05 | locus YOL012C, strain htz1 1.04 | locus YOL147C, strain pex11, hits give low values 1.03 | locus YOR061W, strain CKA2, hits give low values 1.01 | locus YOR069W, strain VPS5, hits give low values 1.02 | locus YOR136W, strain idh2, hits give low values 1.02 | locus YOR144C, strain elg1, hits give low values 1.01 | locus YOR184W, strain ser1, hits give low values 1.02 | locus YOR316C, strain cot1, hits give low values 1.03 | locus YPL241C, strain CIN2, hits give low values 1.02 | locus YPR119W, strain clb2, hits give low values 1.01 | locus YPR141C, strain kar3, hits give low values 1.02 | locus YPR163C, strain tif3, hits give low values 1.02 | locus YPR167C, strain met16, hits give low values 1.04 | strain wtn01, hits give low values 1.03
